Among all 370,000 compounds or so, about 2,300 (0.62%) were called active. Only a selection was taken, and actives are over-represented in it overall. Unmarked numbers belong to inactive results.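 How the source made its calls: active means lowest replicate activation of at least 40%, so every replicate reaches that level; inactive means the rest.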
test: GLuc luminescence reporter in INS-1E cells, primary screen for activators of glucose-dependent secretion of insulin (AID 743287); settings: INS-1E GLuc reporter insulin secretion, 2-3 h, at 16.6 µM, hits give high values;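 further: 0% = median of neutral control wells and 100% = median of IBMX positive control wells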

Row | SMILES | activation
1 | O=C(NCC[C@@H]1CC[C@@H](NS(=O)(=O)c2ccc(Cl)cc2)[C@@H](CO)O1)c1ccccc1F | 6.92%
2 | O=C(CC1CC1)N1[C@@H](CO)[C@H](c2ccccc2)C12CN(Cc1cccnc1)C2 | 2.36%
3 | Cc1ccc(/C=N/NC(=O)COc2ccccc2-c2ccccc2)cc1 | 267% (active)
4 | CCc1n[nH]c(=S)n1/N=C/c1c[nH]c2ccc(Br)cc12 | 6.23%
5 | Cc1cc(Br)ccc1NC(=S)NC1CCCC1 | 46.8% (active)
6 | COc1ccc2c3c(n(C)c2c1)[C@H](CO)N(C(=O)NC(C)C)CC31CN(CC2CCCCC2)C1 | -8.45%
7 | CN(C)CC(=O)N[C@@H]1CC[C@H](CCn2cc(C3CCCC3)nn2)O[C@H]1CO | -11.3%
8 | CC(C)c1ccc(NS(=O)(=O)c2cn(C)c(=O)n(C)c2=O)cc1 | 18.1%
9 | CCS(=O)(=O)Nc1ccc2c(c1)C(=O)N(C)[C@H]1CC[C@@H](CC(=O)N3CCCCC3)O[C@H]1CO2 | -5.88%
10 | COc1ccc(-c2cc(C(=O)N(C)Cc3ccc(OC)c(OC)c3OC)c3ccccc3n2)cc1OC | 62.1% (active)
11 | S=c1[nH]nc(-c2ccccc2)n1/N=C/c1c[nH]c2ccccc12 | 41.8% (active)
12 | O=C(C[C@H]1CC[C@H](NC(=O)CCN2CCCCC2)[C@@H](CO)O1)Nc1ccccc1 | 33.8%
13 | CO[C@H]1CN(C)C(=O)c2ccc(NC(=O)NC(C)C)cc2OC[C@H](C)N(Cc2cncnc2)C[C@@H]1C | -3.42%
14 | C/C=C/c1ccc2c(c1)O[C@H](CN(C)C)[C@H](C)CN([C@H](C)CO)S2(=O)=O | 14.9%
15 | Cc1ccc(OCCC(=O)OCC(=O)N2c3ccccc3NC(=O)C2(C)C)cc1 | -29.1%
16 | Cn1ncc2c(N3CCCCC3)nc(NCCCO)nc21 | 60.1% (active)

Row | SMILES | activation
17 | C[C@H](CO)N1C[C@H](C)[C@@H](CN(C)C)Oc2ncc(-c3cccc(F)c3)cc2C1=O | -1.15%
18 | Cc1noc(C)c1NC(=O)Nc1ccc2c(c1)CC(=O)N([C@@H](C)CO)C[C@H](C)[C@@H](CN(C)C(=O)Nc1ccc3c(c1)OCO3)O2 | 5.38%
19 | COc1ccc2c3c(n(C)c2c1)[C@@H](CO)N(Cc1ccccc1OC)CC31CN(CC2CCOCC2)C1 | 10%
20 | O=C(C[C@H]1C=C[C@H](NC(=O)c2cccc(F)c2)[C@@H](CO)O1)NCc1ccc(Oc2ccccc2)cc1 | 8.87%
21 | Cc1ccc(S(=O)(=O)CCC(=O)OCc2ccccc2)cc1 | -1.88%
22 | Cc1ccccc1-c1ccc([C@H]2[C@H](CO)N3C(=O)CN(C(=O)c4cccnc4)C[C@@H]23)cc1 | 4.01%
23 | COCC(=O)N(C)C[C@H]1Oc2cc(C#CC3CCCC3)ccc2S(=O)(=O)N([C@H](C)CO)C[C@@H]1C | -6.72%
24 | CN(C)CCNC(=O)c1cccc(-c2cnc3c(NC=O)cc(-c4cccc(C(F)(F)F)c4)cn23)c1 | 52.7% (active)
25 | N#Cc1ccc(OCCCN2CCC(C(O)(c3ccccc3)c3ccccc3)CC2)c(F)c1 | -32.8%
26 | CCC(=O)N1[C@@H](CO)[C@@H](c2ccc(C3=CCCC3)cc2)C12CN(C(=O)COC)C2 | 3.86%
27 | C[C@@H]1CN([C@H](C)CO)C(=O)c2cccc(NC(=O)CCCCCC(=O)Nc3ccccc3N)c2O[C@H]1CN(C)CC1CCCCC1 | -3.22%
28 | CCN(CC)S(=O)(=O)c1ccc2nc(COC(=O)c3n[nH]c4ccccc34)[nH]c2c1 | 57.7% (active)
29 | CN(C)C(=O)[C@@H]1[C@@H](CO)[C@@H]2Cn3c(cccc3=O)[C@H]1N2C(=O)c1ccc(F)cc1 | 7.45%
30 | C=CCc1cccc2cc(C(=O)Nc3ccc(NC(C)=O)cc3)c(=O)oc12 | 6.64%
31 | CC(=O)Nc1ccc(S(=O)(=O)N2CCC(C(=O)NC3CC3)CC2)cc1 | 29.2%

Source: PubChem BioAssay AID743287 (Broad Institute, 2014)
